KDM5B inhibitor: blocks human KDM5B histone demethylase activity; AID 1347165; Q9UGL1; 220,000 tested, 2.6% active; KDM5B demethylase, FDH-coupled NADH fluorescence (FDH is formaldehyde dehydrogenase); Potency, µM (top dose mostly 57.7 µM), usual class: inhibitors; active = well fitted inhibition curve with a large enough effect; inconclusive = small, poorly fitted or top-dose-only effect; inactive = no such curve, though single readings can be large or run the other way; note: potency is the fitted concentration of half-maximal effect; 0% is about no effect; nearly all actives have a fitted effect of over 70% in size
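KDM5BΔAP (200 nM final) in 50 mM HEPES pH 7.5, 0.01% Tween-20 was preincubated 10 min at RT with compound over a concentration range. Substrate mix (H3K4me3 12.5 µM, α-KG 25 µM, Fe²⁺, ascorbate, NAD⁺, FDH) was added, and NADH fluorescence change over 30 min gave dose-response curves.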
IP6K1 inh: blocks human inositol hexakisphosphate kinase 1. activity change, % (series mostly up to about 58 µM). AID 1645851. 140,000 tested, 0.81% active. IP6K1 kinase, ADP-Glo luminescence, 2 h; stronger effect = lower value; in the data active = activity change below about -25%; note: % is set by controls: 0 for no effect and ±100 for the full control effect
Target sequence (Q92551 whole entry, looked up): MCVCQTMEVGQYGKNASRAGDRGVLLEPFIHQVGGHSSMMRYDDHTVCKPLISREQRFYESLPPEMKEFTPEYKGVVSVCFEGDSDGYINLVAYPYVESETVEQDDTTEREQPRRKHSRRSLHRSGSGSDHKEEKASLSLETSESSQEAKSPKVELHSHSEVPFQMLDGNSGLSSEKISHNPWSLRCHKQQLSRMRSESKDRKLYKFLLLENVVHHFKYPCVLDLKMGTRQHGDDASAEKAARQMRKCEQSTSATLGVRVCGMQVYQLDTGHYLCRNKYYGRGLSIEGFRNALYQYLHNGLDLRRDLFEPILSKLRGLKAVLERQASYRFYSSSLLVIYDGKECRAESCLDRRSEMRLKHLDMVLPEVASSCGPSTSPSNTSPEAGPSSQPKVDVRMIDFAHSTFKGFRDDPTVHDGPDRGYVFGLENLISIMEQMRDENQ
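ADP-Glo luminescence measures ADP made by human IP6K1 during a 2 h RT reaction with ATP/IP6 (mix at 1.3 mM/130 uM); top library doses 57.5 and 19.1 uM final.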
* = called active by the depositor; i = inactive; ? = inconclusive; / = not tested or not shown. This is a sample that favours compounds with a hit; in the whole collection about 2.7% have one here.

SMILES | KDM5B inhibitor | IP6K1 inh
CN1CCC2(C1)CN(CC1CCOCC1)c1ccc(C(=O)NCC(F)(F)F)cc12 (stereo unspecified) | 35µM* | 4
COc1ccc(-c2noc([C@@H]3CCCN3C(=O)Cc3cccc(F)c3)n2)cc1OC | 25µM* | -1
O=C(NCc1ccc(Cl)cc1)C1CC(=O)N(c2n[nH]c3cccc(F)c23)C1 (stereo unspecified) | 20µM* | -14
Cc1cc(S(=O)(=O)c2ccc([N+](=O)[O-])cn2)ccc1Br | i | /
Cc1ccc(C(=O)N2CCc3nc4cc(-c5ccccc5)[nH]n4c(=O)c3C2)cn1 | ? | 0
Cc1ccc2c(n1)O[C@@H](COCc1ccccc1)CN(Cc1cccs1)C2=O | / | 0
O=C(c1ccccc1F)N1CCCn2cc(-c3ccccc3F)nc21 | i | -1
COc1ccc(CN2C[C@@H](CN3CCCCC3)[C@@H](CO)C2)cc1O | ? | 10
O=C(COC(=O)c1c[nH]c2ccccc12)Nc1ccc(N2CCOCC2)cc1 | i | /
CC(=O)N1CCC2(CC1)CN(Cc1ccncc1)Cc1ccccc1O2 | 56µM* | 7
O=C1COc2ccc(-c3ccncc3)nc2CN1Cc1ccccc1F | 35µM* | 2
O=C(Nc1ccc2c(c1)OCO2)C1CCCN(c2cnn(Cc3ccccc3)c(=O)c2)C1 (stereo unspecified) | ? | 15
CN(C)C[C@@H]1CN(c2ncccn2)C[C@H]1NC(=O)c1c(F)cccc1F | 32µM* | 5
CN(C)c1ccc(-c2nnc([C@H]3CCN(Cc4ccccc4)C3)o2)cc1 | ? | 27
O=C(NC1CCN(c2cc(-c3ccc(F)cc3)[nH]n2)C1)c1c[nH]c2ccccc12 (stereo unspecified) | 14µM* | 0
COc1ncc(-c2cc(C(=O)NCc3cnn(C)c3)c3c(c2)N(C)CCO3)cn1 | i | -18
O=C1c2cc(N3CCOCC3)nc(-c3ccccc3F)c2CN1CC1CC1 | 40µM* | 12
CCCc1noc(-c2cccn3c(CNC(=O)c4ccco4)nnc23)n1 | 25µM* | -3
Cc1cc(C)c(NC(=O)CN2CCN(c3ccccc3)CC2)c(Cl)c1 | i | /
CCN(CC)C(=O)c1cccc(NC(=O)c2cc(C3CC3)nc3ccccc23)c1 | i | /
COc1ccc(-c2cn(C)c(=O)n3cc(CN(C)C)nc23)cc1OC | 35µM* | -6
Cc1ccccc1-c1nc(-c2c(C)noc2C)cc2cc(CO)oc12 | i | 14
Nc1ccccc1NC(=O)c1ccc(CNc2nccc(-c3cccnc3)n2)cc1 | / | -12
COc1cccc(-c2ccnc3nc(C4CCC4)nn23)c1 | 28µM* | -10
CN(C)C(=O)c1nc(C(C)(C)C)c2ccccn12 | 112µM* | -7
SMILES | KDM5B inhibitor | IP6K1 inh
O=C(NCc1nnc2c(-c3nc(C4CC4)no3)cccn12)C1CCCC1 | 28µM* | 1
Cc1cccc(NC(=O)N2CC=C(c3c[nH]c4ccccc34)CC2)c1C | ? | 3
O=C(Nc1ccc2c(c1)CCC2)c1cc(F)c(F)cc1Cl | i | /
Cc1ccc(NC(=O)C2CCc3nnc(C4CC4)n32)cc1 (stereo unspecified) | / | 12
Cc1noc(C)c1-c1cc2cc(CO)oc2c(-c2cccc(OC(C)C)c2)n1 | 25µM* | -17
CC(C)(C)CC(=O)N1CCN2C(=O)c3cc(-c4ccccc4)ccc3NC(=O)[C@H]2C1 | 32µM* | 2
O=[N+]([O-])c1cc(C(F)(F)F)ccc1NC1C2CC3CC(C2)CC1C3 (stereo unspecified) | i | /
COCCN1C[C@H]2COc3ccccc3[C@H]2N(C(=O)OCC(C)C)CCC1=O | / | -8
O=C1NCCCc2[nH]c(-c3cnn(-c4cccc(F)c4)c3)nc21 | 28µM* | -3
FC(F)(F)c1ccc2nc([C@H]3CCN(Cc4ccc(Cl)cc4)C3)[nH]c2c1 | ? | -10
O=C1[C@H]2CC[C@H](CN(Cc3cccc(N4CCOCC4)c3)C2)N1CC1CCC1 | i | 25
O=c1c2nc(N3CCC(c4ccccc4)CC3)ccc2ncn1Cc1ccccn1 | ? | -3
O=c1c2nc(NCc3cccs3)ccc2ncn1Cc1ccccc1 | 40µM* | 12
CC1(c2ccccc2)N(Cc2ccccc2C#N)C(=O)OC12CCN(Cc1c[nH]c3ccccc13)CC2 (stereo unspecified) | ? | -10
Cc1noc(-c2ccc3c(c2)OCO3)c1C(=O)NCCSCc1ccccc1 | 32µM* | -6
CC(C)/C=N/NC(=O)c1ccc[n+]([O-])c1 | i | /
COc1ccc(CN[C@H]2[C@H](O)[C@H](O)C[C@@H]2c2ccc(C(F)(F)F)nc2)cc1 | i | 7
O=C1c2cnc(-c3cccnc3)nc2OCCN1Cc1ccccc1 | i | 5
Cc1ccc(C(=O)N2CCCn3cc(-c4ccccc4)nc32)cn1 | ? | -5
CCOC(=O)c1cnc2c(C)cc(C)cc2c1Nc1cccc(O)c1 | i | /
Cc1noc(C)c1-c1cc2c(c(-c3cccc(CO)c3)c1)C(=O)N(C)C2 | i | 15
COc1c(Cl)cc(C(=O)Nc2cc(-c3nc4ccccc4[nH]3)ccc2C)cc1Cl | ? | -4
O=C(NC1Cc2ccccc2C1)c1ccccc1F | i | /
COc1ccc(-c2nc(COc3ccc(F)c(Cl)c3)co2)cc1 | i | /
COC(=O)C(NC=O)C12CC3CC(CC(C3)C1)C2 (stereo unspecified) | i | /
SMILES | KDM5B inhibitor | IP6K1 inh
COC(=O)c1ccc(NS(=O)(=O)c2ccc(C)cc2)c(C)c1 | i | /
Cc1cc(C)c(/C=N/NC(=O)c2csc3ccccc23)c(C)c1 | i | /
Cc1noc2c(-c3ccc(CO)cc3)cc(-c3cccs3)nc12 | ? | 45
Cc1cc(CNC(=O)COc2cccc3ccccc23)c2ccccc2n1 | i | /
Cc1cc(C(=O)Cn2c(Cl)nc3c2c(=O)n(C)c(=O)n3C)c(C)n1CCc1ccccc1 | i | /
O=C1NCC(c2ccc(Cl)cc2)Cc2[nH]c(-c3ccc(O)cc3)nc21 (stereo unspecified) | 25µM* | 1
Cc1cnc2c(S(=O)(=O)N(CC(N)=O)C3CCCC3)cccc2c1 | i | /
COc1cc(/C=C(/C#N)C(=O)NC2CC2)ccc1O | i | /
O=C(Cc1cccc(F)c1)NCCc1c[nH]c2ccccc12 | i | /
CC(C)N(C)S(=O)(=O)c1ccc(NC(=O)c2cc3ccccc3oc2=O)cc1 | i | /
CSc1ccc(-c2cccc(C(=O)NCC(=O)NCc3ccc(C(F)(F)F)cc3)c2)cc1 | / | -9
CC(NC(=O)NCCNc1ncccn1)c1cccnc1 (stereo unspecified) | i | /
CCN(c1ccccc1)S(=O)(=O)c1ccc(NC(=O)c2nc(S(C)(=O)=O)ncc2Cl)cc1 | ? | -43*
Cc1cc2oc(=O)cc(CN3C(=O)c4ccccc4S3(=O)=O)c2cc1C(C)C | i | /
COc1ccc(C)cc1NC(=O)COc1ccc(C(=O)Nn2c(C)ccc2C)cc1 | i | /
O=C(Nc1ccc(Cl)c(Cl)c1)c1nn(Cc2ccccc2)c(=O)c2ccccc12 | i | /
C[S+](=O)([O-])CCn1ncc2cc(OCc3cccc(-c4ccc(F)cc4)c3)ccc21 | 35µM* | -3
O=C(Nc1ccccc1)c1nc2c(o1)CCN(Cc1ccc(F)c(Cl)c1)CC2 | 28µM* | -12
CC1CCN(Cc2nnnn2CC(=O)N(C)Cc2ccccn2)CC1 | i | -6

Screening results (PubChem BioAssay)
